Results from PMC4336329 (PLoS ONE, 2015).
Hit rate of the full screen: of about 310,000 compounds, about 2,200 (0.71%) showed an effect of 50% or more. The effect is printed as a negative number. Shown is part of a subset that was picked to be rich in strong results.

target: human ether-à-go-go-related gene (hERG) potassium channel (human, UniProt Q12809); assay: primary screen, population patch clamp on CHO cells stably expressing hERG; higher = less effect of the substance
Sequence (Q12809 whole entry, looked up): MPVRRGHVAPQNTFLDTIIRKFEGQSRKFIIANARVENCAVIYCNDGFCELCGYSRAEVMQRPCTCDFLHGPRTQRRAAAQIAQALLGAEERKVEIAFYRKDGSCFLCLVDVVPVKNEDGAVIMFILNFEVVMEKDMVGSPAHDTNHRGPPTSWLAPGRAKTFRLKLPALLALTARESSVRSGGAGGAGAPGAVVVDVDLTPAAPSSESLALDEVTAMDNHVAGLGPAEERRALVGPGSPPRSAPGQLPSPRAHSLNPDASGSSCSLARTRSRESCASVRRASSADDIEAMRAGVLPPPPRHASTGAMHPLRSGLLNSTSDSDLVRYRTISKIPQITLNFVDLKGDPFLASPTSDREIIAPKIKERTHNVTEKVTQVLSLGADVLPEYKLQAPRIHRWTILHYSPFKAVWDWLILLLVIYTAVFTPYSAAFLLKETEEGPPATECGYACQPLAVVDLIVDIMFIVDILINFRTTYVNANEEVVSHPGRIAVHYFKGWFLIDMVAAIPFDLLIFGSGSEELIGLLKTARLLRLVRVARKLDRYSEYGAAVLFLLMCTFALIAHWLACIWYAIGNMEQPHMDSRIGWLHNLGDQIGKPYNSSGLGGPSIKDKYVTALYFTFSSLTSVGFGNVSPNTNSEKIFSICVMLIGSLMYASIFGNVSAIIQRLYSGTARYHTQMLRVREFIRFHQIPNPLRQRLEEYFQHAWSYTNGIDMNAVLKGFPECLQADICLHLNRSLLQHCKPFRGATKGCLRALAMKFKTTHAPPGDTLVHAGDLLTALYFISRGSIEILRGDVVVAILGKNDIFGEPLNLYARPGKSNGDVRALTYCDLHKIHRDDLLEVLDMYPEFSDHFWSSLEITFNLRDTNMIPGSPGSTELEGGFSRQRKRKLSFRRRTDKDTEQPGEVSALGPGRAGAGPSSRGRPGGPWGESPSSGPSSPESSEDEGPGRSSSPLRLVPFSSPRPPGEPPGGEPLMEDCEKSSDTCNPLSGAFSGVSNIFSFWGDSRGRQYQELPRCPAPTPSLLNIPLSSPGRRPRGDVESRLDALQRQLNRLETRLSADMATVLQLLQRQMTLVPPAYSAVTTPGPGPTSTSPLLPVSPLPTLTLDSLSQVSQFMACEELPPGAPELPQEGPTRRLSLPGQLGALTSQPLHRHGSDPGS

Structure (SMILES)	hERG current change (%, negative = inhibition) at 1uM [%]
N#Cc1ccc(C(=O)Nc2nc(-c3cccs3)c(C(=O)C(F)(F)F)s2)cc1	-18.6
Fc1ccc(-c2[nH]ncc2CN2CCN(c3ccc(F)cc3)CC2)cc1	-0.0709
COc1ccc2c(c1)CC1(CN2C)C(=O)NC(=O)N(CCc2ccccc2)C1=O (stereo not drawn)	-6.39
CC1CCCC(N2CCN(C(=O)c3ccc(F)cc3)CC2)C1 (stereo not drawn)	-25
COc1cc2nc(CN3CCOCC3)n(CC(=O)NCC(F)(F)F)c(=O)c2cc1OC	11.5
CCOC(=O)C1(CCc2ccccc2)CCN(Cc2c(O)cccc2OC)CC1	-28.7
Cc1csc(N2CCCC2c2nc3cc(Cl)c(N4CCCCC4)cc3n2CCOCCO)n1 (stereo not drawn)	-2.57
Cl.c1ccc2c(c1)N1CCCN=C1N2CCN1CCCCC1	-26.2
CCn1c2ccccc2c2cc(NC(=O)CSc3nnnn3-c3ccccc3)ccc21	9.35
Cc1ccc(CNC(=O)c2ccc(N3CCC4(CC3)CC(c3cccc(Br)c3)=NO4)c(NC(=O)c3cccc(C)c3)c2)cc1	8.49
CCCn1c(=N)c(C(=O)NC2CCCC2)cc2c(=O)n3cccc(C)c3nc21	-84.1
O=C(Nc1nc2ccccc2n1CCN1CCCCC1)c1ccc(Cl)cc1	-5.1
O=C(CN1CCN(Cc2ccccc2)CC1)NC(=O)NC1CCCCC1	-16.1
CC(=O)N1CCN(c2nc(-c3cccs3)nc3ccccc23)CC1	-49.4
Cc1sc2ncnc(NCCN3CCOCC3)c2c1C.O=C(O)C(=O)O	9.44
O=C(Cc1ccc(Cl)cc1)N1CCN(C(=O)c2ccco2)CC1	4.2
O=C(O)C(=O)O.OC(COCc1ccc(Cl)cc1)CN1CC=C(c2ccccc2)CC1 (stereo not drawn)	-84.2
CCCNC(=O)c1ccc(N2CC3CC(C2)c2cccc(=O)n2C3)c(NC(=O)Nc2ccc(CC)cc2)c1 (stereo not drawn)	-56.1
CC(C)(C)OC(=O)NCCCCCc1nnc(SCC(=O)Nc2cccc(Cl)c2)o1	-1.82
O=C(Nc1ccc2c(c1)OCO2)c1cnccn1	8.63
CCCN1C2CCCC1CC(NC(=O)c1cccc(Cl)c1)C2 (stereo not drawn)	-2.98
COc1cccc(OCC(O)CN2CCN(C(c3ccccc3)c3ccccc3)CC2)c1.Cl (stereo not drawn)	3.72
CC(CC(=O)N1CCN(S(=O)(=O)c2ccc([N+](=O)[O-])cc2)CC1)c1ccccc1 (stereo not drawn)	-50.3
O=C(NC(=S)Nc1ccccc1Br)c1ccc2c(c1)OCO2	-67.9
